Measurements: PubChem BioAssay AID1159580 (chemical genetic matrix, 2015)
Where “and” joins values, the source holds several entries; their conditions need not be identical. Equal entries are not always repeated. Among all 5,500 compounds or so, about 2,000 (36%) were called active. Not shown: some 18% with an inconclusive outcome. No stated cut-off is given here; in the data, active means normalized growth mostly below about 0.91 (no sharp cut-off); inconclusive means no clear call, values can overlap the other calls; inactive means mostly above about 0.92. The list shows a part of the results.

Assay: chemical genetic growth profiling, strain panel (AID 1159580);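 further: tested at 20 µM; growth read once vehicle control cultures reached saturation at 30 °C; 1 = growth at the plate median or of vehicle wells; lower values mean less growth of the strain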
Conditions: S. cerevisiae deletion strains, growth OD

Measured: normalized growth

C=C[C@H]1CN2CC[C@H]1C[C@@H]2[C@@H](OC(=O)OCC)c1ccnc2ccc(OC)cc12
inactive: locus YAL013W, strain DEP1, hits give low values 1 | locus YAL021C, strain ccr4, hits give low values 0.93 | locus YAL026C, strain drs2, hits give low values 1.01 | locus YAL030W, strain snc1, hits give low values 0.989 | locus YBL061C, strain skt5, hits give low values 0.995 | locus YBR009C, strain hhf1, hits give low values 0.978 | locus YBR021W, strain FUR4, hits give low values 0.992 | locus YBR023C, strain chs3, hits give low values 0.997 | locus YBR171W, strain sec66, hits give low values 0.995 | locus YBR229C, strain ROT2, hits give low values 1 | locus YBR231C, strain swc5, hits give low values 1 | locus YBR279W, strain paf1, hits give low values 0.997 | locus YCL011C, strain gbp2, hits give low values 0.969 | locus YCL016C, strain dcc1, hits give low values 0.955 | locus YCL029C, strain bik1, hits give low values 1.02 | locus YCL061C, strain MRC1, hits give low values 0.979 | locus YCL069W, strain vba3, hits give low values 0.998 | locus YCR088W, strain abp1, hits give low values 0.999 | locus YDL005C, strain med2, hits give low values 0.978 | locus YDL035C, strain GPR1, hits give low values 0.981 | locus YDL040C, strain nat1, hits give low values 0.994 | locus YDL074C, strain BRE1, hits give low values 1.03 | locus YDL101C, strain DUN1, hits give low values 1.02 | locus YDL134C, strain PPH21, hits give low values 0.991 | locus YDL185W, strain tfp1, hits give low values 1.02 | locus YDL192W, strain arf1, hits give low values 1.01 | locus YDR001C, strain nth1, hits give low values 0.985 | locus YDR069C, strain doa4, hits give low values 0.979 | locus YDR101C, strain arx1, hits give low values 1 | locus YDR137W, strain rgp1, hits give low values 1.01 | locus YDR150W, strain NUM1, hits give low values 1.01 | locus YDR159W, strain sac3, hits give low values 1.03 | locus YDR162C, strain NBP2, hits give low values 1.02 | locus YDR195W, strain ref2 0.956 | locus YDR297W, strain sur2, hits give low values 1.01 | locus YDR318W, strain mcm21, hits give low values 1.01 | locus YDR334W, strain swr1, hits give low values 0.995 | locus YDR335W, strain msn5, hits give low values 0.983 | locus YDR388W, hits give low values 1.02 | locus YDR392W, strain spt3, hits give low values 0.879 | locus YDR502C, strain sam2, hits give low values 1.01 | locus YEL003W, strain gim4, hits give low values 0.999 | locus YEL037C, strain rad23, hits give low values 0.983 | locus YEL061C, strain CIN8 (second series), hits give low values 0.994 | locus YEL061C, strain CIN8, hits give low values 1.01 | locus YER015W, strain faa2, hits give low values 0.989 | locus YER016W, strain bim1, hits give low values 0.995 | locus YER110C, hits give low values 1.03 | locus YER111C, strain swi4, hits give low values 0.991 | locus YER155C, strain BEM2 (second series), hits give low values 1.01 | locus YER155C, strain BEM2, hits give low values 1 | locus YER167W, strain BCK2, hits give low values 0.997 | locus YFR010W, strain ubp6, hits give low values 1 | locus YGL078C, strain dbp3, hits give low values 1.01 | locus YGL086W, strain mad1, hits give low values 1.01 | locus YGL167C, strain pmr1, hits give low values 0.962 | locus YGL173C, strain kem1, hits give low values 1.01 | locus YGL227W, strain vid30, hits give low values 0.994 | locus YGL240W, strain doc1, hits give low values 1.01 | locus YGL248W, strain PDE1, hits give low values 1.03 | locus YGL253W, strain hxk2, hits give low values 1.04 | locus YGR135W, strain pre9, hits give low values 1.02 | locus YGR229C, strain SMI1, hits give low values 1.01 | locus YGR252W, strain gcn5, hits give low values 0.984 | locus YHR013C, strain ard1, hits give low values 0.951 | locus YHR027C, strain rpn1, hits give low values 0.983 | locus YHR030C, strain SLT2, hits give low values 1.01 and 1.08 | locus YHR079C, strain IRE1 (second series), hits give low values 1.03 | locus YHR079C, strain IRE1, hits give low values 1.03 | locus YHR094C, strain hxt1, hits give low values 1.02 | locus YHR129C, strain ARP1, hits give low values 1.01 | locus YHR142W, strain chs7, hits give low values 0.973 | locus YHR200W, strain rpn10, hits give low values 1.02 | locus YIL066C, strain RNR3, hits give low values 1.01 | locus YIL073C, strain SPO22, hits give low values 1.04 | locus YIL125W, strain kgd1, hits give low values 1.02 | locus YIR030C, strain dcg1, hits give low values 1.02 | locus YJL092W, strain hpr5, hits give low values 0.992 | locus YJL095W, strain BCK1 (second series), hits give low values 0.986 | locus YJL095W, strain BCK1, hits give low values 1.04 and 1.02 | locus YJL115W, strain asf1, hits give low values 0.966 | locus YJL129C, strain trk1, hits give low values 1.02 | locus YJL134W, strain LCB3, hits give low values 1.01 | locus YJL154C, strain vps35, hits give low values 0.986 | locus YJL164C, strain tpk1, hits give low values 0.966 | locus YJL166W, strain qcr8, hits give low values 1 | locus YJL168C, strain set2, hits give low values 1.03 | locus YJL187C, strain SWE1 (second series), hits give low values 1.03 | locus YJR043C, strain POL32, hits give low values 0.996 | locus YJR066W, strain TOR1, hits give low values 1 | locus YKL009W, strain mrt4, hits give low values 1.04 | locus YKL068W, hits give low values 1.02 | locus YKL085W, strain MDH1 (second series), hits give low values 1.01 | locus YKL085W, strain MDH1, hits give low values 1.01 | locus YKL160W, strain elf1, hits give low values 0.96 | locus YKL190W, strain CNB1, hits give low values 1.01 | locus YKR001C, strain vps1, hits give low values 1.01 | locus YKR026C, strain gcn3, hits give low values 0.998 | locus YKR091W, strain srl3, hits give low values 0.991 | locus YLL001W, strain dnm1, hits give low values 0.942 | locus YLL026W, hits give low values 0.985 | locus YLL041C, strain sdh2, hits give low values 0.976 | locus YLR027C, strain aat2, hits give low values 1.01 | locus YLR039C, strain RIC1, hits give low values 1.01 | locus YLR058C, strain SHM2, hits give low values 1.01 | locus YLR102C, strain apc9, hits give low values 1.02 | locus YLR113W, strain HOG1, hits give low values 1.01 | locus YLR221C, strain rsa3, hits give low values 1.04 | locus YLR258W, strain gsy2, hits give low values 0.973 | locus YLR262C, strain YPT6 (second series), hits give low values 1 | locus YLR262C, strain YPT6, hits give low values 1.05 | locus YLR268W, strain sec22, hits give low values 1.02 | locus YLR320W, strain mms22, hits give low values 1.07 | locus YLR330W, strain CHS5, hits give low values 1.01 | locus YLR342W, strain FKS1 (second series), hits give low values 0.998 | locus YLR342W, strain FKS1, hits give low values 0.995 | locus YLR357W, strain rsc2, hits give low values 0.962 | locus YLR370C, strain arc18, hits give low values 0.99 | locus YLR371W, strain rom2, hits give low values 1.02 | locus YLR384C, strain iki3, hits give low values 0.997 | locus YLR418C, strain cdc73, hits give low values 1.02 | locus YML016C, strain PPZ1, hits give low values 1.01 | locus YML032C, strain rad52, hits give low values 1.02 | locus YML120C, strain ndi1, hits give low values 0.973 | locus YML124C, strain tub3, hits give low values 1.02 | locus YMR058W, strain fet3, hits give low values 0.989 | locus YMR078C, strain ctf18, hits give low values 1.02 | locus YMR125W, strain sto1, hits give low values 0.963 | locus YMR129W, hits give low values 0.997 | locus YMR205C, strain PFK2, hits give low values 0.951 | locus YMR223W, strain ubp8, hits give low values 1.01 | locus YMR231W, strain pep5, hits give low values 1 | locus YMR263W, strain SAP30, hits give low values 1.03 | locus YMR307W, strain GAS1, hits give low values 0.905 | locus YNL067W, strain RPL9B, hits give low values 1.05 | locus YNL071W, strain lat1, hits give low values 0.997 | locus YNL183C, strain NPR1, hits give low values 0.986 | locus YNL209W, strain ssb2, hits give low values 0.983 | locus YNL233W, strain BNI4, hits give low values 1.03 | locus YNL248C, strain rpa49, hits give low values 1.02 | locus YNL250W, strain rad50, hits give low values 1.01 | locus YNL271C, strain bni1, hits give low values 1.04 | locus YNL298W, strain CLA4, hits give low values 1.03 | locus YNL307C, strain MCK1, hits give low values 1.02 | locus YNL322C, strain KRE1 (second series), hits give low values 0.988 | locus YNR049C, strain mso1, hits give low values 0.989 | locus YNR052C, strain pop2, hits give low values 1.02 | locus YOL006C, strain TOP1, hits give low values 1.14 | locus YOL012C, strain htz1 1.23 | locus YOL147C, strain pex11, hits give low values 1.02 | locus YOR001W, strain rrp6, hits give low values 1.01 | locus YOR061W, strain CKA2, hits give low values 1.02 | locus YOR069W, strain VPS5, hits give low values 1.01 | locus YOR070C, strain gyp1, hits give low values 1.03 | locus YOR080W, strain dia2, hits give low values 0.988 | locus YOR083W, strain WHI5, hits give low values 0.963 | locus YOR106W, strain vam3, hits give low values 0.934 | locus YOR136W, strain idh2, hits give low values 1.02 | locus YOR144C, strain elg1, hits give low values 1.02 | locus YOR184W, strain ser1, hits give low values 1.02 | locus YOR231W, strain MKK1, hits give low values 1.03 | locus YOR265W, strain rbl2, hits give low values 0.996 | locus YOR270C, strain vph1, hits give low values 1.07 | locus YOR290C, strain snf2, hits give low values 0.94 | locus YOR316C, strain cot1, hits give low values 1.02 | locus YPL051W, strain arl3, hits give low values 0.983 | locus YPL078C, strain atp4, hits give low values 0.946 | locus YPL106C, strain sse1, hits give low values 0.934 | locus YPL240C, strain hsp82, hits give low values 0.998 | locus YPL256C, strain CLN2, hits give low values 1.09 | locus YPR119W, strain clb2, hits give low values 1.01 | locus YPR141C, strain kar3, hits give low values 1.01 | locus YPR163C, strain tif3, hits give low values 1.03 | locus YPR167C, strain met16, hits give low values 1.02 | strain wtn01, hits give low values 1.04
